Measured potencies and affinities stand elsewhere. Inconclusive results are not listed. The source made the active and inactive calls. Unless noted, no rule for the calls is given here.
Experiments:
[1] = PAX8 transcriptional activity inhibition in RMG-I – RMG-I cells, luciferase, cherry-pick, dose response (AID 687027;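 active = every replicate test run called active, with the signal dropping as expected and potency within twice the top valid dose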)
[2] = RMG-1 ovarian cancer cell viability loss – cherry-pick, dose response (AID 687029;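 active = signal drop whose fitted half-maximal concentration is at most twice the top valid dose, in every test run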;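 also: cells exposed to compound for 96 hours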)
[3] = general cell-killing toxicity readout – plate reader, dry powder samples, cytotoxicity control for PAX8 inhibitor project, dose response (AID 743021)
[4] = CMV-driven luciferase expression suppression in HEK293 – cell-based, luminescence, dry powder, counter-screen for Pax8 inhibitor project, dose response (AID 743020;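 active = signal-lowering compounds whose fitted half-maximal concentration is at or below twice the top tested dose in every run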;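 also: HEK293 cells stably expressing the CMV luciferase reporter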)
[5] = IGROV1 cell killing – plate reader, dry powder samples, PAX8 inhibitor project, dose response (AID 743043);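 also: more negative means fewer viable cells or more cytotoxicity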
[6] = OVCAR-3 cell viability loss – plate reader, dry powder samples, PAX8 inhibitor project, dose response (AID 743044); settings: max activity: at 35 µM, hits give low values unless noted
[7] = toxicity toward immortalized ovarian surface epithelium – cell-based, plate reader, dry powder samples, cytotoxicity control for PAX8 inhibitor project, dose response (AID 743045);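 also: 0% = neutral control median and -100% = positive control median; more negative values mean more cell killing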
[8] = A2780 cell killing – plate reader, dry powder samples, cytotoxicity control, dose response (AID 743046);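 also: 0% = neutral control wells and -100% = cytotoxic reference compound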
[9] = OVCAR8 cell viability loss – plate reader, dry powder samples, PAX8 project, dose response (AID 743197)
[10] = IOSE-T80 viability loss, PAX8-independent line – cell-based, cherry-pick, selectivity assay for PAX8 inhibitor project, dose response (AID 687032;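 active = fitted half-maximal concentration for viability loss no higher than twice the top valid dose, in every repeat run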;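 also: cells exposed to compound for 96 h before reading; 0% = neutral control wells and -100% = 2 µM mitoxantrone kill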)

Measured: max activity

C[C@@H]1CN([C@@H](C)CO)C(=O)CCCn2nncc2CO[C@H]1CN(C)S(=O)(=O)c1ccc(Cl)cc1
inactive: [1] | [2] | [3]

COc1ccc(NC(=O)C[C@H]2C(=O)N(c3ccc(OC)cc3)C[C@@H]2C)cc1
inactive: [1] | [2] | [4] | [3]

CC(=O)N/C(=C\c1ccccc1)C(=O)OCC(=O)NC1CCCC1
inactive: [1] | [2] | [4] | [3]

Nc1ccc2c(c1)CC(=O)c1ccccc1S2
inactive: [1] | [2] | [4] | [3]

CCCNC(=O)COC(=O)/C=C/c1ccco1
inactive: [1] | [2] | [3]

Nc1ncn([C@H]2C[C@H](O)[C@@H](CO)O2)c(=O)n1
inactive: [1] | [2] | [4] | [3]

CN(C)CC#Cc1ccc([C@@H]2[C@H](CO)N3CCCCN(C(=O)Nc4ccc(F)cc4)C[C@@H]23)cc1
inactive: [1] | [2] | [4] | [3] | [5] | [6] 29.4% [at 0.26 µM, hits give low values] | [7] | [8] | [9]

CN(C(=O)COC(=O)C1CCN(S(=O)(=O)c2c(Cl)cccc2Cl)CC1)C1CCS(=O)(=O)C1 (stereo unspecified)
inactive: [1] | [2] | [4] | [3]

CO[C@@H]1CN(C)C(=O)c2cc(NC(=O)c3nc4ccccc4s3)ccc2OC[C@H](C)NC[C@H]1C
inactive: [1] | [2] | [4] | [3] | [5] | [6] -38.8% [at 30 µM, hits give low values] | [7] | [9]

COc1ccc(-n2nc([N+](=O)[O-])c(=NCc3cccnc3)n2O)cc1
inactive: [1] | [2] | [4] | [3]

Cn1ccnc1SCc1nc2c(cnn2-c2ccccc2)c(=O)[nH]1
inactive: [1] | [2] | [3]

O=C(Cc1nnc(NC(=O)c2ccccc2)s1)N/N=C/c1ccco1
inactive: [1] | [2] | [4] | [3]

C[C@@H]1CN([C@@H](C)CO)S(=O)(=O)c2ccc(C#Cc3ccncc3)cc2O[C@@H]1CN(C)C(=O)C1CCCCC1
inactive: [1] | [10] | [4] | [3] | [5] | [6] -17.5% [at 1 µM, hits give low values] | [7] | [8] | [9]

Cc1ccc(S(=O)(=O)Nc2ccc3c(c2)C(=O)N([C@@H](C)CO)C[C@@H](C)[C@@H](CN(C)C)OCCCC[C@H](C)O3)cc1
inactive: [1] | [10] | [4] | [3] | [5] | [6] 20.9% [at 0.26 µM, hits give low values] | [7] | [8] | [9]

CCOc1ccc2nc(N/C(N)=N/C(=S)Nc3ccc(C)c(C)c3)nc(C)c2c1
inactive: [1] | [4] | [3]

NC1=C(Br)C(=O)c2ncccc2C1=O
inactive: [2]

O=C(CCl)N(c1ccccc1)C1CCCCC1
inactive: [2]

COc1cc(OC)cc(C(=O)NCC(=O)OCC(=O)c2cc(C)n(Cc3ccco3)c2C)c1
inactive: [1] | [4] | [3]

Cc1nn(-c2ccccc2)c(Cl)c1CN(C(=O)CCl)c1cccc2ccccc12
inactive: [2]

— PubChem BioAssay
